Laboratory results taken from PubChem BioAssay (NCI).
This is part of a sample that, as a whole, favours compounds with a hit. Of some 79,000 tested, about 15% had one in any assay. A number with no mark means an inactive call. Activity calls are given as the source filed them. Cut-off read from the data, not from the text of the source: active = growth inhibition above about 70%; inactive = the rest. Where a SMILES comes first, the peptide text is derived from it.

Columns and labels:
[1] = NCI Yeast Anticancer Drug Screen. Data for the rad50 strain (AID 155);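 note: 0% = growth of vehicle-only cultures of the same strain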; conditions: S. cerevisiae rad50 strain growth inhibition; at 50.0 µM; stronger effect = higher value
Method in brief: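 Cells are treated with compound, grown, and their growth is then scored against vehicle-only cultures of the same repair-deficient yeast strain.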

[2] = NCI Yeast Anticancer Drug Screen. Data for the mec2-1 strain (AID 157); conditions: S. cerevisiae mec2-1 strain, at 50.0 µM, stronger effect = higher value
Method in brief: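 Using mec2-1 yeast: add compound, measure growth, express inhibition versus vehicle-treated cultures.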

[3] = NCI Yeast Anticancer Drug Screen. Data for the sgs1 mgt1 strain (AID 161);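 note: 0% = growth of cultures given vehicle only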; conditions: S. cerevisiae sgs1 mgt1 strain, at 50.0 µM, stronger effect = higher value
Method in brief: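 Yeast cells carrying a defined DNA-repair defect were exposed to test compounds. Growth inhibition was measured relative to vehicle-treated controls.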

[4] = NCI Yeast Anticancer Drug Screen. Data for the cln2 rad14 strain (AID 165);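 note: 0% = growth equal to vehicle treated cultures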; conditions: S. cerevisiae cln2 rad14 strain, at 50.0 µM, stronger effect = higher value
Method in brief: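 Yeast strain cln2 rad14, bearing defects in cell cycle control and DNA repair, serves as the test system; values reflect growth inhibition compared with vehicle.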

[5] = NCI Yeast Anticancer Drug Screen. Data for the bub3 strain (AID 167); conditions: S. cerevisiae bub3 mutant strain, at 50.0 µM, stronger effect = higher value
Method in brief: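 Part of a panel of yeast mutants defective in DNA damage repair or cell cycle regulation. Each strain is grown with compound, and inhibition is calculated relative to solvent-treated cultures.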

[6] = NCI Yeast Anticancer Drug Screen. Data for the mlh1 rad18 strain (AID 175); conditions: S. cerevisiae mlh1 rad18 strain growth inhibition; at 50.0 µM; stronger effect = higher value
Method in brief: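 Steps: expose repair-defective yeast to compound; measure growth; express inhibition against vehicle-treated controls.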

| Compound | growth inhibition [1] | growth inhibition [2] | growth inhibition [3] | growth inhibition [4] | growth inhibition [5] | growth inhibition [6] |
| --- | --- | --- | --- | --- | --- | --- |
| COc1ccc(NC2=CC(=O)c3ccccc3C2=O)cc1 | 0.4% | 5.55% | 4.1% | -35% | 18.2% | -7.1% |
| CCCCN(CCCC)c1ccc(N=C(C#N)c2ccc(N(CCCC)CCCC)cc2)cc1 | -21.4% | -14.2% | 14% | -38.8% | -3% | 19.5% |
| O=C(CN1CCN(Cc2ccccc2)CC1)N1CCCn2c1nc1ccccc1c2=O | -18.1% | -16.6% | -7.9% | 7.6% | 11.9% | -3.85% |
| O=c1oc2ccccc2cc1S(=O)(=O)c1ccc(Cl)cc1 | -0.9% | 0.85% | 3.7% | -58% | -9.75% | -20.4% |
| Cc1nnc2n(c1=O)CCN2C | -1.65% | 0.1% | 12.3% | -4.4% | 7.8% | 26.2% |
| O=C1N=C(c2c[nH]c3ccccc23)C(=O)N1 | -1.8% | 6.9% | 15.9% | 12.6% | -1.45% | 8.8% |
| COC1=C(OC)C(=O)C(C(=O)CCCCC(=O)O)=C(C)C1=O | 4.8% | 0.5% | 8.5% | -35.4% | 2.9% | 13.9% |
| c1ccc(COC2C3COC(O3)C(OCc3ccccc3)C2OCc2ccccc2)cc1 (stereo not given) | 11.7% | -1.7% | 26.4% | 3.2% | 17.7% | 22.4% |
| c1ccc(-n2cccc2)cc1 | 7.4% | 7.05% | 9.25% | -30% | -3.7% | -11.6% |
| OC1CC2CCCCC2CC1C1CCCCC1 (stereo not given) | 4.15% | -11.2% | -7.25% | -25.6% | -23.7% | 0.85% |
| CC1NC(=O)C2CCCN2C(=O)C2CCCN2C(=O)C(C(C)C)NC(=O)C(Cc2ccccc2)NC(=O)C(Cc2ccccc2)NC(=O)C2CCCN2C(=O)C2CCCN2C(=O)C(Cc2ccccc2)NC(=O)C(Cc2ccccc2)NC1=O (stereo not given) (cyclo(AFFPPFFVPP); configuration not given here) | 6.65% | -8.5% | -2.35% | 2.8% | 1.25% | 16.6% |
| COc1ccc(-c2cc(=O)c3cccc(CC(=O)O)c3o2)cc1OC | 99.2% (active) | 99.2% (active) | 97.5% (active) | 98.8% (active) | 99.3% (active) | 99.2% (active) |
| C=CCc1cc(N)ccc1O | 15.9% | 8.9% | 11.8% | 11.8% | 11.7% | 7.9% |
| NC(=NCC(O)c1ccccc1)Nc1ccccc1 (stereo not given) | 0.75% | -8.6% | 15.1% | 6.1% | 18.1% | 10.6% |
| CCC(=O)OCCCCC1CCCO1 (stereo not given) | 9.35% | 5.4% | 2.25% | 2.75% | 12.3% | 4.4% |
| Cc1c(N)cc2c(c1N)C(C)(C)CC2(C)C | 1.35% | -2.2% | -0.4% | -6.35% | 11.1% | -4.6% |
| COc1c(Cl)c(Cl)c2ncc(Cl)cc2c1Cl | -3.7% | -3.3% | -3.5% | -29.1% | 14.8% | -14.9% |
| CC(=O)c1ccc(O)c(C)c1 | -9.3% | -8.9% | -6.55% | 5.5% | -8.1% | -0.2% |
| O=C(/C=C/c1ccc2c(c1)OCO2)C1CC1 | 6.45% | 11.1% | 28.2% | 8.25% | 27.7% | 16.9% |
| Nc1c(N2CCCCC2)c(=O)nc2[nH]/c(=C\c3ccco3)c(=O)n12 | 5.45% | -26.1% | 10.9% | -21.4% | 8.8% | -7.6% |

| Compound | growth inhibition [1] | growth inhibition [2] | growth inhibition [3] | growth inhibition [4] | growth inhibition [5] | growth inhibition [6] |
| --- | --- | --- | --- | --- | --- | --- |
| CCC(C(=O)c1ccccc1)[n+]1ccccc1 (stereo not given) | -4.55% | -16% | -6.7% | -15.6% | 13.2% | 3.05% |
| [Cu+2].[NH-]C(CC(=O)O)C(=O)O.[NH-]C(CC(=O)O)C(=O)O (stereo not given) | -35.3% | -11.7% | -13.7% | 64.4% | -61.3% | -3.45% |
| COCCOCOC(C)(C)CCCCl | 11.3% | 24% | 21.9% | -5.2% | -2.1% | -20% |
| NC(=O)SCC(=O)Nc1ccc2ncccc2c1 | -18.9% | 4.7% | -22.8% | -27.2% | -8.15% | 2.8% |
| [N-]=[N+]=Nc1cc(-c2ccccc2)nc2cc3c(cc12)OCO3 | -2.9% | -7.95% | -19.8% | -16.4% | -34.2% | -7.2% |
| CC(C)OC(=O)N1C(=O)C2C3CCC(O3)C2C1=O (stereo not given) | 9.2% | 8.25% | 15.2% | 10.4% | 9.65% | 16.1% |
| S=C(NCc1ccc(Cl)cc1Cl)Nc1ccccc1 | 23.1% | 73% (active) | 75.8% (active) | -1.8% | 64.7% | 72.5% (active) |
| COc1ccc([B-]23OCC[N+]2(CNC(=O)c2ccccc2O)CCO3)cc1 (stereo not given) | 27.4% | 2.7% | 13.9% | 14.9% | 7.3% | 17.6% |
| CC(=O)N/C(=C/c1ccccc1)C(=O)NC(C)(C)C | -13.1% | -6.15% | -9.85% | -4.25% | 1.2% | 0.05% |
| CCC(C(=O)O)C(C)(C)O (stereo not given) | -10.8% | -11.1% | -7.95% | 7.05% | -0.85% | -15.3% |
| c1ccc(C2=NC(c3ccccc3)N=C(c3ccccc3)N2)cc1 | -0.75% | 10.3% | 6.1% | -6% | 9.75% | 13.2% |
| CN(CC(=O)O)Cc1oc(CO)cc(=O)c1O | -9.45% | -9.5% | -6.1% | -37.5% | -40% | -14.3% |
| CCC1C(=O)OCc2c1cc1n(c2=O)C(CC)c2c-1nc1ccccc1c2Cl (stereo not given) | 57.4% | 14.6% | 8.15% | -28.3% | -2.95% | 4.55% |
| O=C1NC2(c3ccccc3)CCCCC2O1 (stereo not given) | -4.95% | -3.05% | -5.95% | 1.95% | -6.35% | -6.6% |
| Cc1ccc(S(=O)c2cccs2)cc1 (stereo not given) | 2.15% | -28.1% | -49% | -38.9% | -18% | -28.8% |
| CCCCNc1nc2nc[nH]c2c(=O)[nH]1 | -5.45% | -6.3% | -13.2% | -2.25% | -29.1% | -48% |
| c1ccc2c3c([nH]c2c1)CCCCCC3 | 19.2% | 14.6% | 15.1% | 13.2% | 21.8% | 15.9% |
| O=S(=O)(N/N=C(/CC/C(=N\NS(=O)(=O)c1ccccc1)c1ccccc1)c1ccccc1)c1ccccc1 | 27.7% | 5.2% | 11.7% | 7.55% | -2% | 7.95% |
| CS(=O)(=O)CC(=O)c1ccc(Br)cc1 | -3.1% | -4.05% | 14.1% | -12.8% | -5.45% | 10.3% |
| C=C(c1ccccc1)C1(O)CCCCC1N(C)C (stereo not given) | -24.4% | -13.8% | 0.7% | -12.3% | 10.9% | 12.4% |
